Results from PubChem BioAssay.
Calls of active or inactive are those of the source. Unless noted, the rule behind the calls is not given here.

Key:
[1] = resazurin metabolic signal in HepG2 cells – cell-based, resazurin fluorescence, 24 h, PK04 Diversity Set, profiling panel (AID 1172); conditions: HepG2 viability, higher = more signal; note: test concentration not given here
[2] = budding yeast growth changes without added modifier – OD600, strain BY4716, 24 h, basal condition, primary screen (AID 1173); conditions: S. cerevisiae BY4716 growth, OD600, 24 h; higher = more signal, called active from +8 up or from −8 down
[3] = viability profiling in MM1S myeloma cells – cell-based, resazurin fluorescence, basal, 24 h, PK04 Diversity Set, profiling panel (AID 1174); conditions: higher = more signal, called active from +8 up or from −8 down;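 note: MM1S multiple myeloma cell line; test concentration not given here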
[4] = biological target: Dihydroorotate dehydrogenase (quinone), mitochondrial (Plasmodium falciparum (isolate 3D7)) (UniProt Q08210); assay: inhibition of P. falciparum DHODH – biochemical, C-terminal His tag, absorbance 600 nm, primary screen (AID 1175); conditions: PfDHODH enzyme, DCIP absorbance 600 nm; higher = more signal, called active from +8 up or from −8 down;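 note: recombinant parasite enzyme with a five histidine tag at its C terminus; test concentration not given here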
Chain of Dihydroorotate dehydrogenase (quinone), mitochondrial (Plasmodium falciparum (isolate 3D7)) (Q08210 whole entry, looked up): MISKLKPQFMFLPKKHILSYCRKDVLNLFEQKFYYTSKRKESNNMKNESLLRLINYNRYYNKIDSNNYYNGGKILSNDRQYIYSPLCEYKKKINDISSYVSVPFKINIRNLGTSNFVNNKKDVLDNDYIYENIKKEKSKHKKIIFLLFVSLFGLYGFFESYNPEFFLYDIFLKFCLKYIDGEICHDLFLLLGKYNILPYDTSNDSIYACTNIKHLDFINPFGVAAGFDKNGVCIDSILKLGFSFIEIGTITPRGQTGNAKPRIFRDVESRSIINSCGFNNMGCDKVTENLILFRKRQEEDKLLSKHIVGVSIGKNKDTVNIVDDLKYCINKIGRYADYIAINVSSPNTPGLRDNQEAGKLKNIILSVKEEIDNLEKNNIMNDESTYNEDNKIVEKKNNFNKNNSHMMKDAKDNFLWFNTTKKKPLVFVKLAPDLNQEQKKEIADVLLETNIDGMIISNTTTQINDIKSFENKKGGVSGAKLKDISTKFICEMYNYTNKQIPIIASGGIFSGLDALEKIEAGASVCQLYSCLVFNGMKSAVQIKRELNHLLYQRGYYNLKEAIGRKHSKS

[5] = inhibition of PAO1 biofilm formation – strain PAO1, LB-PBS medium, absorbance 600 nm, primary screen (AID 1176); note: test concentration not given here; conditions: P. aeruginosa PAO1 growth/biofilm, A600, 12 h; higher = more signal
[6] = growth modulation of vineyard yeast isolate – strain RM11-1a, OD600, basal, 24 h, primary screen (AID 1177);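 note: cultures grown under basal conditions with no added stressor; test concentration not given here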; conditions: S. cerevisiae RM11-1a growth, OD600, 24 h; higher = more signal, called active from +8 up or from −8 down
[7] = growth of efflux-deficient E. coli DRC39 – strain DRC39, OD650, 24 h, E. coli filamentation inducers, primary screen (AID 1178);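 note: growth measured as culture turbidity by optical density at 650 nm; test concentration not given here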; conditions: E. coli DRC39 acrAB, higher = more signal, called active from +8 up or from −8 down
[8] = growth of efflux-deficient E. coli DRC39 – strain DRC39, OD650, 48 h, E. coli filamentation inducers, primary screen (AID 1179);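 note: screen aims at cell division blockers that make cells filament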; conditions: E. coli DRC39 delta-acrAB growth, higher = more signal, called active from +8 up or from −8 down
[9] = viability profiling in RPMI8226 myeloma cells – cell-based, resazurin fluorescence, basal, 24 h, PK04 Diversity Set, profiling panel (AID 1180); conditions: higher = more signal;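 note: RPMI8826 multiple myeloma cell line at 5000 cells per well; test concentration not given here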
[10] = biological target: E3 ubiquitin-protein ligase XIAP (Homo sapiens) (UniProt P98170); assay: small molecules binding XIAP protein – biophysical, small-molecule microarray, fluorescence 635 nm, primary screen (AID 1181); conditions: higher = more signal;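 note: score merges 667 nm emission and signal to noise over triplicate slides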
Chain of E3 ubiquitin-protein ligase XIAP (Homo sapiens) (P98170 whole entry, looked up): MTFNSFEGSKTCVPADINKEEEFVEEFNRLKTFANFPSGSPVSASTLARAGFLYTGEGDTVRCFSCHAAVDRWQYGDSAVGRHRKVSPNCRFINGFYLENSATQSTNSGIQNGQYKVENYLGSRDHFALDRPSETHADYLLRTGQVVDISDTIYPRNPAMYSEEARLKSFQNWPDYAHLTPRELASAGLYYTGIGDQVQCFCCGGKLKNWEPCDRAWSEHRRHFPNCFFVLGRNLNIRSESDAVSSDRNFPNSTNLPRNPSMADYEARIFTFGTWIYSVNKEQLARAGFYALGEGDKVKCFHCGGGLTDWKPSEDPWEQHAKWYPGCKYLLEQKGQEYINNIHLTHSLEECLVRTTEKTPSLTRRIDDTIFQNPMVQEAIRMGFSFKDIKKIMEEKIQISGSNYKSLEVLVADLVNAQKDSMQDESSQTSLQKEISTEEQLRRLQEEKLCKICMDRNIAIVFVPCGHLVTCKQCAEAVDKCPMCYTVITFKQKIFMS

Structure (SMILES) | z-score [1] | z-score [2] | z-score [3] | composite z-score [4] | z-score [5] | z-score [6] | z-score [7] | z-score [8] | z-score [9] | composite z-score [10]
COCCOC(=O)N1C(=O)[C@@]2(c3cc(C#CCNC(N)=O)ccc31)[C@H](c1ccc(O)cc1)N1[C@H](c3ccccc3)[C@H](c3ccccc3)OC(=O)[C@H]1[C@@H]2C(=O)N1CCN(c2ncccn2)CC1 | 0.392 | 2.72 (inactive) | -0.441 (inactive) | -0.265 (inactive) | 2.81 (inactive) | 3.03 (inactive) | -0.123 (inactive) | 0.0896 (inactive) | -0.0784 | -0.205
COC(=O)c1c2oc(c1C(=O)OC)C(=O)N1CCC[C@H]1Cn1nncc1CN(Cc1ccccc1)C(=O)N[C@H](CO)CC2 | 0.744 | -3.62 (inactive) | -0.0795 (inactive) | 0.453 (inactive) | -0.0513 (inactive) | 0.738 (inactive) | 0.663 (inactive) | 0.836 (inactive) | 0.343 | -0.0832
[N-]=[N+]=NCc1ccccc1[C@H]1OC(c2ccc(OCCCO)cc2)=N[C@@]1(CCS(=O)(=O)c1ccccc1)C(=O)NCc1ccccc1 | 1.18 | 0.879 (inactive) | -0.0789 (inactive) | 0.786 (inactive) | -0.4 (inactive) | 2.19 (inactive) | 1.01 (inactive) | 0.536 (inactive) | 0.032 | 0.129
C=C(C(=O)CC[C@H](OC(=O)c1ccccc1-c1ccccc1C(=O)O)c1ccccc1OCCO)C(C)C | 0.0659 | -1.04 (inactive) | 0.181 (inactive) | -0.169 (inactive) | 0.108 (inactive) | -0.0722 (inactive) | 0.88 (inactive) | 0.32 (inactive) | -0.268 | 0.194
[N-]=[N+]=NCc1ccccc1C[C@]1(C(=O)N2CCOCC2)COC(c2ccc(OCCCO)cc2)=N1 | 0.0629 | -2.42 (inactive) | 0.117 (inactive) | 0.42 (inactive) | 0.715 (inactive) | 1.43 (inactive) | 2.56 (inactive) | 1.71 (inactive) | 0.698 | 0.18
COC(=O)C(CC#Cc1ccc2c(c1)[C@]1(C(=O)N2)[C@H](C(=O)Nc2nc3ccccc3s2)[C@H]2C(=O)O[C@H](c3ccccc3)[C@H](c3ccccc3)N2[C@@H]1c1ccc(OCCO)cc1)C(=O)OC | 0.885 | -0.0399 (inactive) | 0.973 (inactive) | -3.07 (inactive) | 3.52 (inactive) | -0.367 (inactive) | 0.776 (inactive) | 1.42 (inactive) | -2.38 | -0.0391
CC=CC(O)C1C=CC2C(=O)NC(=O)C2N1Nc1ccccn1 (stereo not given) | -1.45 | 0.866 (inactive) | -0.949 (inactive) | 0.434 (inactive) | 0.667 (inactive) | 1.83 (inactive) | -0.837 (inactive) | 0.272 (inactive) | -0.349 | -0.031
CN1C(=O)C2C=CC(C(O)c3cc(C(F)(F)F)cc(C(F)(F)F)c3)N(Nc3ccccc3)C2C1=O (stereo not given) | -0.0075 | -2.64 (inactive) | -0.18 (inactive) | -0.274 (inactive) | 0.214 (inactive) | -0.478 (inactive) | -0.732 (inactive) | -0.556 (inactive) | 0.298 | 0.0641
CCOC(=O)C1=CCC(c2ccco2)N(S(=O)(=O)c2ccc(C)cc2)C1 (stereo not given) | 1.18 | -4.03 (inactive) | 0.123 (inactive) | -2.2 (inactive) | -0.253 (inactive) | -0.749 (inactive) | 0.234 (inactive) | 1.34 (inactive) | 0.769 | 0.424
CC(C)[C@H]1NC(=O)[C@@]23C(=O)N[C@@H](Cc4ccccc4)C2[C@H](C)[C@@]2(C)O[C@H]2C3/C=C/CCC/C=C/CNC(=O)[C@H](Cc2ccccc2)NC1=O (stereo not given in full) | -1.15 | -1.76 (inactive) | -0.457 (inactive) | 0.112 (inactive) | -0.471 (inactive) | -0.201 (inactive) | -0.297 (inactive) | -0.786 (inactive) | 0.0125 | -0.039
O=C1O[C@H](c2ccccc2)[C@H](c2ccccc2)N2[C@H]1[C@@H](C(=O)N1CCCCCCC1)[C@]1(C(=O)Nc3ccc(C#CC4(O)CCCCCC4)cc31)[C@H]2c1ccccc1OCCO | 1.72 | 0.893 (inactive) | -0.382 (inactive) | 0.195 (inactive) | 0.682 (inactive) | 2.45 (inactive) | 0.138 (inactive) | -1.14 (inactive) | -0.443 | 2.12
COCCCNC(=O)[C@@H]1c2ccccc2C(=O)N(C2Cc3ccccc3C2)[C@H]1c1ccc(CO)cc1 | -0.138 | -0.483 (inactive) | 0.354 (inactive) | -0.774 (inactive) | 0.388 (inactive) | -0.344 (inactive) | 0.722 (inactive) | 0.468 (inactive) | 0.653 | -0.169
C=CCC(OC(C)=O)[C@@H]1[C@@H](N(Cc2ccc(-c3cccc(C(F)(F)F)c3)o2)C(=O)c2cccc3ccccc23)c2cc(OCCCO)ccc2N1C(=O)Cc1ccc(OC)cc1 (stereo not given in full) | 0.119 | -1.8 (inactive) | 0.0814 (inactive) | -0.349 (inactive) | -1.17 (inactive) | -0.0592 (inactive) | 1.11 (inactive) | 0.721 (inactive) | -0.189 | -0.102
[N-]=[N+]=NCc1ccccc1C[C@@]1(C(=O)N2CCCCC2)N=C(c2ccc(OCCCO)cc2)O[C@@H]1c1ccccc1CN=[N+]=[N-] | -0.539 | 0.069 (inactive) | -1.27 (inactive) | 0.669 (inactive) | 1.87 (inactive) | 1.61 (inactive) | 0.191 (inactive) | 0.594 (inactive) | -0.911 | -0.117
C[C@]1(C(=O)O)c2ccccc2C(=O)N(Cc2ccc(OC(F)(F)F)cc2)[C@H]1c1ccc(CO)cc1 | 0.0448 | -0.847 (inactive) | 0.0944 (inactive) | -0.295 (inactive) | 0.0993 (inactive) | -0.475 (inactive) | 0.248 (inactive) | -0.0775 (inactive) | 0.441 | 0.265
Nc1cc(Br)ccc1C(=O)O | 0.615 | -0.811 (inactive) | 1.11 (inactive) | -0.627 (inactive) | -0.612 (inactive) | -0.127 (inactive) | 0.37 (inactive) | -0.138 (inactive) | 1.29 | 0.0837
C=CCC(OC(C)=O)[C@@H]1[C@@H](N(Cc2cccc3ccccc23)C(=O)Cc2ccc(F)cc2)c2cc(OCCCO)ccc2N1C(=O)c1ccc(-c2ccccc2)cc1 (stereo not given in full) | -0.271 | 0.388 (inactive) | -0.0279 (inactive) | 0.366 (inactive) | 0.231 (inactive) | -0.163 (inactive) | -0.386 (inactive) | -0.0169 (inactive) | 0.336 | 0.0623
COCCOC(=O)N1C(=O)[C@@]2(c3cc(C#CCC(C(=O)OC)C(=O)OC)ccc31)[C@H](c1ccc(OCCO)cc1)N1[C@H](c3ccccc3)[C@H](c3ccccc3)OC(=O)[C@H]1[C@@H]2C(=O)Nc1nc2ccccc2s1 | 1.13 | 1.05 (inactive) | 0.814 (inactive) | -1.53 (inactive) | 3.58 (inactive) | 3.24 (inactive) | 1.18 (inactive) | 0.901 (inactive) | -1.15 | 0.0506
CC(C)C(=C=CC[C@H](O)c1cccc(OCCO)c1)CCO | 0.934 | -1.47 (inactive) | 1.09 (inactive) | -0.131 (inactive) | -0.0464 (inactive) | -0.661 (inactive) | 0.353 (inactive) | 0.642 (inactive) | 0.929 | -0.031
NC(=O)NCC#Cc1ccc2c(c1)[C@]1(C(=O)N2)[C@H](C(=O)N2CCN(c3ncccn3)CC2)[C@H]2C(=O)O[C@H](c3ccccc3)[C@H](c3ccccc3)N2[C@@H]1c1ccc(OCCO)cc1 | 0.906 | 2.6 (inactive) | 0.0294 (inactive) | -0.238 (inactive) | 1.91 (inactive) | 3.91 (inactive) | 0.436 (inactive) | -0.114 (inactive) | 0.0901 | -0.202
CC(C)C[C@@H]1NC(=O)[C@@]23C(=O)N[C@@H](Cc4ccccc4)C2[C@H](C)[C@@]2(C)O[C@H]2C3/C=C/C/C=C\CNC(=O)[C@@H](C)NC1=O (stereo not given in full) | 0.833 | -0.68 (inactive) | 1.33 (inactive) | -0.401 (inactive) | -0.131 (inactive) | -1.08 (inactive) | 1.65 (inactive) | 0.209 (inactive) | 1.01 | -0.116
